Hit rate of the full screen: of about 69,000 compounds, about 8,600 (12%) showed an effect of 50% or more. Only a selection was taken, and strong results are over-represented in it overall.

The assay has as its system Plasmodium berghei. Briefly: Screen against P. berghei liver stage (PbLuc), transformed with Luciferase, at 10uM. The class given is functional, HepG2. The following applies: tested at 10 uM.
On to `Cc1nc2c(c(C)c1CC(=O)Nc1ccnn1C(C)C)c(=O)[nH]n2C`, for which the INHIBITION was -1.33%.

Regarding `COCCc1noc(CN2CCCC(Cn3nc(C)nc3C)C2)n1` (stereo not drawn), the INHIBITION came out at 40.9%. As to `Cc1ncc(CN2CCC3(CC2)CC(=O)N(C)C3)cn1`, the INHIBITION is recorded as 55.9%. Under `Cc1cccc(Nc2ccc(C3CCN(Cc4ncc[nH]4)CC3)nc2)n1` stands 36%. The figure for `COc1cc(N2CCCC(c3nccn3CCN(C)C)C2)nc(N)n1` (stereo not drawn) is -40.3%; for `O=C(NCC1CCCO1)c1cc(-c2ccncc2)c2cnccc2n1` (stereo not drawn) it is -3.02%. Under `CCc1ccc(C2c3nc[nH]c3CCN2Cc2nccn2CC)nc1` (stereo not drawn) stands 29.3%; under `Cc1cncc(C2CCCN(C(=O)c3c[nH]c(=O)[nH]c3=O)C2)n1` (stereo not drawn), 11%. For `COc1ccccc1S(=O)(=O)N1CCN(C)[C@@H]2CS(=O)(=O)C[C@@H]21`, the INHIBITION is recorded as 39.6%.

For `CCC(CO)N(C/C(C)=C/c1ccco1)Cc1ccsc1` (stereo not drawn), the INHIBITION is recorded as 42.3%. Under `Cc1cccc(C(=O)NCc2cccnc2N(C)C)n1` stands 35.6%; under `CN(C)c1cc(C(=O)N2CCCCCC2)ccn1`, 5.308%. For the molecule `CN(Cc1ccc(F)c(F)c1)Cc1cc2c(cc1Br)OCCO2`, the INHIBITION is on record as -30%. The figure for `Cc1ccc(CN2CCC(n3cc(C(O)c4ccccc4)nn3)CC2)o1` (stereo not drawn) is 48.5%; for `O=C(CCN1CCCO1)N1CCCC(CO)(CCCc2ccccc2)C1` (stereo not drawn) it is -4.56%; for `CC(C)(C)CN(CCC#N)C(=O)Nc1cccc(N2CCNC2=O)c1` it is -45.2%. Under `O=C(c1ccncn1)N1CCC[C@]2(C[C@H](OCC3CC3)CO2)C1` stands 50.9%. For `CC(C)Nc1nc2c(cc1C(=O)NCC1CC1)CCN(S(C)(=O)=O)CC2`, the INHIBITION is recorded as -39.1%. Under `COc1ccc(N2CCC(N(C)C(=O)C(C)SC)CC2)cc1` (stereo not drawn) stands 60.4%. For the molecule `COc1cccc(-c2noc(-c3ccc(NCCCO)nc3)n2)c1OC`, the INHIBITION was 43.9%.

With `CC(Nc1nccc(CCC(F)(F)F)n1)c1nc(-c2ccncc2)no1` (stereo not drawn), the INHIBITION worked out at 50.4%. `O=C(c1ccccc1F)N1CC[C@@H]2CN(c3ncccn3)CCO[C@@H]2C1`: the INHIBITION is reported as 69.5%. Regarding `CC(C)n1cc(-n2cc3nc(N4CCOCC4)[nH]cc-3c2=O)cn1`, the INHIBITION was 5.18%. Under `COc1cc(N2CCC3(CCN(Cc4csc(C)n4)C3=O)C2)ncn1` (stereo not drawn) stands 90.1%. Consider `CC(C)c1nnc2n1CC(CNCc1nnc(C(C)(C)C)o1)CC2` (stereo not drawn), for which the INHIBITION is listed as 3.77%.

In the case of `CC/C=C(/C)C(=O)N1CCN(C2=NCC(C)S2)CC1` (stereo not drawn), the INHIBITION came out at 30.3%. Under `Cn1cc(CN2C[C@@H]3COC[C@]3(C(=O)NCCc3ccccc3)C2)cn1` stands 32.2%; under `CC(C)N1CCCn2nc(C(=O)NCCc3c[nH]cn3)cc2C1`, 18.2%. `CS(=O)(=O)CCNC(=O)N1CC2(CCCC2)c2ccccc21`: the INHIBITION was -8.91%. Under `Cn1ccnc1CN1CCCC1CCc1ccccc1` (stereo not drawn) stands -67.9%; under `Cc1ccc(-c2cc(C(=O)NCCCc3csc(N)n3)[nH]n2)o1`, 64.6%; under `CCC(NC(=O)NCc1cccc(N(C)C)n1)c1ccccc1OC` (stereo not drawn), 6.83%. Under `Cn1cc(CCN2CCOC(CNc3cccnn3)C2)cn1` (stereo not drawn) stands -33.7%; under `O=C(NCc1ccc(F)cc1)N1CCN(CC(O)C2CC2)CC1` (stereo not drawn), 30.8%. Consider `O=C(CC1CCCC1)N1CCN2C[C@@H](CO)[C@H](c3ccccc3)[C@H]2C1`, for which the INHIBITION is given as -16.4%.

For `O=C(Nc1cccnc1)C1CN(C(=O)c2ccc3c(c2)OCO3)C1`, the INHIBITION is listed as 34.6%. Under `O=S(=O)(c1cccs1)N1CC[C@H](O)[C@@H]1Cc1ccncc1` stands 28.4%; under `Cc1cc(S(=O)(=O)N2CC[C@@H](O)C2)c(Cl)cc1F`, -46.4%; under `COc1cc2cc(C(=O)NCC(=O)O)n(C)c2c(OC)c1OC`, 57.3%.

Consider `COc1cc([C@@H]2N[C@H](c3nccs3)Cc3ccsc32)cc(OC)c1OC`, for which the INHIBITION is on record as 47.2%. Take `NC1CCc2nc(-c3cccnc3)nc(Nc3ccc(F)cc3)c2C1` (stereo not drawn): the INHIBITION was 63.85%. The figure for `O=C(c1cnccn1)N1CCCC(C2=Nc3ccccc3S(=O)(=O)N2)C1` (stereo not drawn) is 16.705%; for `Cc1nc(CN2C[C@@H](NC(=O)C3CCC3)[C@H]3COC[C@H]32)cs1` it is -10.5%.

As to `CC(C)C(C)NC(=O)Nc1cccc(OCC#N)c1` (stereo not drawn), the INHIBITION was -16%. Under `Cc1noc2nc(C3CCCN(Cc4cccnc4)C3)cc(C(F)F)c12` (stereo not drawn) stands 41.2%; under `CCc1nnc(CN(C)Cc2cccc(C(=O)Nc3ccnn3C)c2)o1`, 35%.

With `CC(C)(C)c1nc(CN(Cc2cccnc2)C2CN3CCC2CC3)no1` (stereo not drawn), the INHIBITION stood at 54.8%. The figure for `CC(C)Oc1ncc(C(=O)N2CCCC(C(=O)O)C2)cc1Cl` (stereo not drawn) is 23.3%; for `CCN1CCO[C@@H]2CN(C(=O)COC3CCCC3)C[C@@H]2C1` it is 0.804%. Under `OC1CCN(c2ccnc(NCCc3ccccc3Cl)n2)CC1` stands 39.1%. Under `CN(Cc1n[nH]c2c1CCC2)C(=O)CCc1cc2n(n1)CCCNC2` stands 0.72%; under `CC(=O)c1cccc(NC(=O)CN2CCCCC2C2OCCO2)c1` (stereo not drawn), 1.81%; under `CN1CCN(C2COC3(CCN(Cc4ccc(F)cc4)CC3)C2)CC1` (stereo not drawn), 54.4%. As for `O=C(c1cnccn1)N1CCN2C[C@H](Oc3cccc(F)c3)C[C@H]2C1`, the INHIBITION was 47.5%. On to `c1cc(CN2CCC(c3ccnc4nccn34)C2)ccn1` (stereo not drawn), for which the INHIBITION is on record as 35.7%. Under `CN1Cc2ccccc2N(CC(O)C(F)(F)F)CCC1=O` (stereo not drawn) stands 18.4%; under `Cn1ccnc1C(=O)N1C[C@@H]2CCN(c3cnccn3)C[C@@H]2C1`, 31.2%. The figure for `Cc1nn(Cc2ccccc2)c(C)c1CNC1CCc2ncnn2C1` (stereo not drawn) is -10.1%.

(Values after ChEMBL document CHEMBL4513216, “Probing the Open Global Health Chemical Diversity Library for Multistage-Active Starting Points for Next-Generation Antimalarials” (ACS Infect Dis, 2020).)
